The source of these data is PubChem BioAssay (NCI).

This is part of a sample that, as a whole, favours compounds with a hit. Of some 83,000 tested, about 20% had one in any assay.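 Note: values are percent growth. 100 is the growth of untreated cells, values between 100 and 0 indicate rising inhibition; between -100 and 0 indicates cell death.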 Values without a mark were called inactive. Active and inactive are the calls of the source. Rule for the calls: active = growth percent below 10; inactive = the rest.

The subject of this assay is M14 melanoma. As to the kind of experiment: NCI-60 one-dose screen, 48 h (100 = growth as untreated, 0 = no growth, -100 = all killed). The note with it: 10 µM unless noted.
With `COc1cc(C2CC(=O)Nc3c2cnn3C)cc(OC)c1OC` (stereo not drawn), the growth was 103%.

Regarding `C=C(c1ccc(C(=O)NCCCn2ccnc2)cc1)c1cc2c(cc1C)C(C)(C)CCC2(C)C`, the growth is -76.4% (active).

For the compound `Nc1c(Br)cc2c(c1Br)Cc1cc(Cl)ccc1-2`, the growth was 106%.

Turning to `CCCCCCCCCCCCNC(=O)N[C@H](C(=O)N[C@H]1/C=C/CCNC(=O)/C=C/[C@H](C)NC1=O)C(C)C`, the growth is -82% (active).

In the case of `C=C(C)[C@@H]1CC[C@]2(C(=O)NS(=O)(=O)c3ccccc3)CC[C@]3(C)[C@H](CC[C@@H]4[C@@]5(C)CC[C@H](OC(=O)NS(=O)(=O)c6ccccc6)C(C)(C)[C@@H]5CC[C@]43C)[C@@H]12`, the growth is 12.8%.

Consider `FC(F)(F)c1cc(-c2nnc3n2N=C(Cl)CS3)cc(C(F)(F)F)c1`, for which the growth is 84.6%.

For the compound `Cc1cc(-c2ccccc2)on1`, the growth is 105%.

Consider `CNC(=O)c1c(NC(=O)c2cccc(C(F)(F)F)c2)sc2c1CCC(=O)C2`, for which the growth is -10.9% (active).

In the case of `COc1ccccc1/C=C/C(=O)CCC(=O)O`, the growth is 99.8%.

With `NNc1ccc(S(N)(=O)=O)cc1`, the growth was 101%.

Take `CCc1c(C)c2ccc(O)c(-c3cc(-c4ccccc4)c(C#N)c(=O)[nH]3)c2oc1=O`: the growth is 102%.

`O=C1OCC2=C1C(c1ccccc1)c1cc3c(cc1N2CCO)OCO3` (stereo not drawn): the growth is 3.99% (active).

Regarding `CCCCCCCCCCCCNC(=O)N[C@H](C(=O)N[C@H]1/C=C/OCCNC(=O)/C=C/[C@H](C(C)C)NC1=O)C(C)C`, the growth is 87.2%.

Consider `COc1ccc(-n2nc(C(=O)Nc3ccc(F)cc3)nc2-c2cc(OC)c(OC)c(OC)c2)cc1`, for which the growth is 110%.

For the compound `COc1ccc2c(c1)OC1=C(C(=O)OC1)C2c1cc(OC)c2c(c1)OCCO2` (stereo not drawn), the growth was 4.69% (active).

Regarding `O=S1(=O)NCCN1CCNc1nccc(-c2c(-c3cccc(O)c3)nc3sccn23)n1`, the growth is 20.8%.

Consider `O=C(CC(=O)C(F)(F)C(F)(F)C(F)(F)F)c1cc2ccccc2o1`, for which the growth was 106%.

As to `Clc1cc2nc(-c3ccccc3)c(-c3ccccc3)nc2cc1Cl`, the growth is 85.9%.

On to `CC(C)(C)c1ccc(C(=O)Nc2sc3cc(O)ccc3c2C(N)=O)cc1`, for which the growth was 22.1%.

`CC1=CCC2C1CC=C(C)C(CC[C@H]1[C@@](C)(O)CCC3OC(C)(C)[C@H](OC(=O)c4ccccc4)CC[C@@]31C)C2(C)C` (stereo partly drawn): the growth is 90.1%.

In the case of `CC(=O)C1CCC2C3CC(C)=C4CC(O)CCC4(C)C3CCC12C` (stereo not drawn), the growth was 98.1%.

On to `CCCCCCCCCCCCCC`, for which the growth is 115%.

In the case of `CCN(CCC#N)c1ccccc1`, the growth was 109%.

In the case of `O=S1(=O)NCCCN1CCNc1nccc(-c2c(-c3cccc(O)c3)nc3sccn23)n1`, the growth was 7.6% (active).

For `COc1ccc(-c2conc2-n2nc(-c3ccccc3)nc2-c2ccccc2)cc1`, the growth is 98.6%.

For the compound `COc1ccccc1CNCCCN1C(=O)c2ccc3c4c(ccc(c24)C1=O)C(=O)N(CCCCNCCCN)C3=O`, the growth is -49.3% (active).

Take `Cc1ccc(C(=O)CC(=O)C(F)(F)C(F)(F)C(F)(F)F)s1`: the growth is 103%.

Take `O=C1CCCN1C(O)CCN(Cc1ccccc1)Cc1ccc(Cl)cc1` (stereo not drawn): the growth was 99.9%.

Take `Nc1c(N)c2ccccc2c2ccccc12`: the growth is 113%.

Take `CCOC(=O)C1=C(C)NC(=S)NC1c1ccccc1` (stereo not drawn): the growth was 107%.

Consider `CCOC(=O)C1=C(C(=O)OCC)N(c2cc(OC)c(OC)c(OC)c2)C(N)=C(C#N)C1c1cc(=O)[nH]c2ccccc12` (stereo not drawn), for which the growth was 105%.

As to `CC(=O)Nc1ccc(/C=N/N2CCCCCC2)cc1`, the growth was 106%.

In the case of `CCOC(=O)c1cnc(SCC)nc1SC#N`, the growth is 84.7%.

Turning to `COc1cc(OC)c(C(=O)/C=C/c2cccc(OC(C)=O)c2)cc1CC=C(C)C`, the growth is 87.6%.

Turning to `COc1cc2ccc(C(C)=O)cc2cc1OC`, the growth is 110%.

Turning to `CN1CCCN(CCNc2nccc(-c3c(-c4cccc(O)c4)nc4sccn34)n2)S1(=O)=O`, the growth was -0.122% (active).

With `CCN(CC)c1ccc(/C=C2/NC(=O)NC2=O)cc1`, the growth was 8.99% (active).

Take `CCOC(=O)c1ccc2c(c1)[n+](=O)c(C(=O)c1ccc3ccccc3c1)c(C(F)(F)F)n2[O-]`: the growth is -100% (active).
